In PubChem BioAssay:
Active and inactive are the calls of the source.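 Rule for the calls, unless noted: active = normalized viability below 100% at a tested concentration; inactive = the rest.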

Key:
[1] = viability loss with induced miR-34 in A549 – imaging, A549 dox-inducible miR-34, nuclei and caspase counts, primary screen (AID 1347080;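 active = compounds whose cell count with miR-34 switched on is under 0.7 times the count with it off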); details: A549 miR-34 inducible, Hoechst nuclei count, 48 h
[2] = MELAS cybrid and Rieske KO viability enhancers – cell-based, MELAS cybrids, Rieske KO mouse fibroblasts, CellTiter-Glo, primary screen (AID 1508586;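 active = mean z-score across replicates of 1.96 or higher in either the MELAS or the Rieske mutant cell line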;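 note: z relative to plate mean and SD of compound and empty wells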); details: low glucose
[3] = drug combination growth inhibition, ovarian cancer – cell-based, oncology-focused library, rucaparib conditional, profiling panel (AID 1508598); details: patient-derived ovarian cancer cells, CellTiter-Glo viability, 144 h, stronger effect = lower value
[4] = stronger effect = lower value, cell number ratio, induced over uninduced
[5] = measured here: relative caspase fold change +Dox/-Dox
[6] = measured here: total cells with miR-34 induction, stronger effect = lower value
[7] = measured here: total cells without miR-34 induction
[8] = MELAS cybrid survival, CellTiter-Glo 48 h, stronger effect = higher value
[9] = Rieske KO mouse fibroblast survival, CellTiter-Glo 72 h
[10] = at 0.000305 µM, OCI-C5x cells, with rucaparib 10 µM, 100% = cells with rucaparib alone
[11] = at 0.000305 µM, OCI-C5x cells, without rucaparib
[12] = at 0.000305 µM, OCI-P5x cells, with rucaparib 20 µM, 100% = cells with rucaparib alone
[13] = at 0.000305 µM, OCI-P5x cells, without rucaparib
[14] = at 0.00122 µM, OCI-C5x cells, with rucaparib 10 µM, 100% = cells with rucaparib alone
[15] = at 0.00122 µM, OCI-C5x cells, without rucaparib
[16] = at 0.00122 µM, OCI-P5x cells, with rucaparib 20 µM, 100% = cells with rucaparib alone
[17] = at 0.00122 µM, OCI-P5x cells, without rucaparib
[18] = at 0.00488 µM, OCI-C5x cells, with rucaparib 10 µM, 100% = cells with rucaparib alone
[19] = at 0.00488 µM, OCI-C5x cells, without rucaparib
[20] = at 0.00488 µM, OCI-P5x cells, with rucaparib 20 µM, 100% = cells with rucaparib alone
[21] = at 0.00488 µM, OCI-P5x cells, without rucaparib
[22] = at 0.0195 µM, OCI-C5x cells, with rucaparib 10 µM, 100% = cells with rucaparib alone
[23] = at 0.0195 µM, OCI-C5x cells, without rucaparib
[24] = at 0.0195 µM, OCI-P5x cells, with rucaparib 20 µM, 100% = cells with rucaparib alone
[25] = at 0.0195 µM, OCI-P5x cells, without rucaparib
[26] = at 0.0781 µM, OCI-C5x cells, with rucaparib 10 µM, 100% = cells with rucaparib alone
[27] = at 0.0781 µM, OCI-C5x cells, without rucaparib
[28] = at 0.0781 µM, OCI-P5x cells, with rucaparib 20 µM, 100% = cells with rucaparib alone
[29] = at 0.0781 µM, OCI-P5x cells, without rucaparib
[30] = at 0.313 µM, OCI-C5x cells, with rucaparib 10 µM, 100% = cells with rucaparib alone
[31] = at 0.313 µM, OCI-C5x cells, without rucaparib
[32] = at 0.313 µM, OCI-P5x cells, with rucaparib 20 µM, 100% = cells with rucaparib alone
[33] = at 0.313 µM, OCI-P5x cells, without rucaparib
[34] = at 1.25 µM, OCI-C5x cells, with rucaparib 10 µM, 100% = cells with rucaparib alone
[35] = at 1.25 µM, OCI-C5x cells, without rucaparib
[36] = at 1.25 µM, OCI-P5x cells, with rucaparib 20 µM, 100% = cells with rucaparib alone
[37] = at 1.25 µM, OCI-P5x cells, without rucaparib
[38] = at 5 µM, OCI-C5x cells, with rucaparib 10 µM, 100% = cells with rucaparib alone
[39] = at 5 µM, OCI-C5x cells, without rucaparib
[40] = at 5 µM, OCI-P5x cells, with rucaparib 20 µM, 100% = cells with rucaparib alone
[41] = at 5 µM, OCI-P5x cells, without rucaparib

COc1ccccc1-c1cc(Nc2cccc(CS(N)(=O)=O)c2)ncn1
inactive: fold change [1, 4] 0.955 | z-score [2, 8] -0.3 | viability [3, 10] 125% | viability [3, 11] 105% | viability [3, 14] 122% | viability [3, 18] 127% | viability [3, 19] 107% | viability [3, 20] 103% | viability [3, 22] 126% | viability [3, 23] 117% | viability [3, 24] 103% | viability [3, 26] 126% | viability [3, 27] 115% | viability [3, 28] 100% | viability [3, 29] 102% | viability [3, 30] 111% | viability [3, 31] 102% | viability [3, 34] 125% | viability [3, 35] 110% | viability [3, 38] 105%
-1.46: z-score [2, 9]
0.462: fold change [1, 5]
4080: cell count [1, 7]
active: viability [3, 12] 92.8% | viability [3, 13] 91.1% | viability [3, 15] 98.9% | viability [3, 16] 96.8% | viability [3, 17] 90.1% | viability [3, 21] 95.2% | viability [3, 25] 97.6% | viability [3, 32] 93.6% | viability [3, 33] 99.6% | viability [3, 36] 91.1% | viability [3, 37] 94.8% | viability [3, 39] 99.7% | viability [3, 40] 64.2% | viability [3, 41] 74.8%
3900: cell count [1, 6]

CN(C)CCOc1ccc(-c2nc(-c3ccc4c(c3)CCC4=NO)c(-c3ccncc3)[nH]2)cc1
1.04: fold change [1, 5]
0.963: z-score [2, 9]
7200: cell count [1, 7]
6630: cell count [1, 6]
active: viability [3, 12] 72.5% | viability [3, 13] 88.8% | viability [3, 16] 70.7% | viability [3, 17] 68.7% | viability [3, 20] 70.2% | viability [3, 21] 74.7% | viability [3, 24] 69.4% | viability [3, 25] 73.6% | viability [3, 28] 83.1% | viability [3, 32] 85.3% | viability [3, 36] 78.5% | viability [3, 40] 1.04%
inactive: fold change [1, 4] 0.921 | z-score [2, 8] -0.178 | viability [3, 10] 124% | viability [3, 11] 144% | viability [3, 14] 121% | viability [3, 15] 132% | viability [3, 18] 121% | viability [3, 19] 153% | viability [3, 22] 109% | viability [3, 23] 138% | viability [3, 26] 125% | viability [3, 27] 133% | viability [3, 29] 111% | viability [3, 30] 119% | viability [3, 31] 140% | viability [3, 33] 114% | viability [3, 34] 120% | viability [3, 35] 153% | viability [3, 37] 108% | viability [3, 38] 136% | viability [3, 39] 187% | viability [3, 41] 102%

CN(CC(=O)N(Cc1ccc(C2CCCCC2)cc1)c1ccc(C(=O)O)cc1)S(=O)(=O)c1c(F)c(F)c(F)c(F)c1F
4130: cell count [1, 7]
inactive: fold change [1, 4] 0.95 | z-score [2, 8] 1.94 | viability [3, 10] 114% | viability [3, 11] 111% | viability [3, 13] 102% | viability [3, 14] 115% | viability [3, 15] 111% | viability [3, 17] 102% | viability [3, 18] 119% | viability [3, 19] 111% | viability [3, 22] 118% | viability [3, 23] 112% | viability [3, 26] 126% | viability [3, 27] 116% | viability [3, 30] 115% | viability [3, 31] 111% | viability [3, 34] 114% | viability [3, 35] 107%
0.483: z-score [2, 9]
3920: cell count [1, 6]
0.314: fold change [1, 5]
active: viability [3, 12] 97.3% | viability [3, 16] 96% | viability [3, 20] 92.6% | viability [3, 21] 97.4% | viability [3, 24] 97.6% | viability [3, 25] 95.6% | viability [3, 28] 93.1% | viability [3, 29] 94.2% | viability [3, 32] 94.9% | viability [3, 33] 95.1% | viability [3, 36] 8.63% | viability [3, 37] 75.3% | viability [3, 38] 3.43% | viability [3, 39] 2.98% | viability [3, 40] 0.394% | viability [3, 41] 0.691%

CC1OC(O)C(O)C(O)C1O (stereo not drawn)
7350: cell count [1, 7]
1: fold change [1, 5]
7230: cell count [1, 6]
inactive: fold change [1, 4] 0.984 | z-score [2, 8] -0.0523
-0.0922: z-score [2, 9]

CC(C)(C)C(=O)Nc1ccc2c(c1)C(=O)C(=O)c1ccccc1-2
active: viability [3, 12] 95.2% | viability [3, 13] 90.7% | viability [3, 16] 99.1% | viability [3, 17] 91.1% | viability [3, 20] 78.7% | viability [3, 21] 63.1% | viability [3, 24] 79% | viability [3, 25] 64.3% | viability [3, 28] 63.5% | viability [3, 29] 45.6% | viability [3, 30] 81.1% | viability [3, 32] 29.6% | viability [3, 33] 18.8% | viability [3, 38] 70.9% | viability [3, 40] 2.26% | viability [3, 41] 7.62%
636: cell count [1, 7]
833: cell count [1, 6]
0.69: fold change [1, 5]
inactive: fold change [1, 4] 1.31 | z-score [2, 8] 0.258 | viability [3, 10] 109% | viability [3, 11] 109% | viability [3, 14] 127% | viability [3, 15] 103% | viability [3, 18] 116% | viability [3, 19] 114% | viability [3, 22] 119% | viability [3, 23] 112% | viability [3, 26] 118% | viability [3, 27] 113% | viability [3, 31] 112% | viability [3, 34] 114% | viability [3, 35] 113% | viability [3, 36] 103% | viability [3, 37] 104% | viability [3, 39] 107%
-7.92: z-score [2, 9]
